IL-1B inflam inh = inflammasome signaling inhibition, IL-1 beta readout | THP-1 LPS/ATP IL-1B secretion, AlphaLISA, 16 h; stronger effect = lower value | activity change, % at 57.5 µM | 360,000 compounds, 4.7% hits | AID 743279; in the data active = activity change below about -50%; inconclusive = mostly about -30% to -49%; note: % is set by controls: 0 for no effect and ±100 for the full control effect
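Secreted IL-1B measured by AlphaLISA bead assay after 16 h compound exposure of THP-1 cells; compounds (final up to 57.5 uM) added 1 h before LPS (250 ng/mL) and ATP (1.25 mM) stimulation; lower signal means less secretion.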
TDP1 block = blocks human tyrosyl-DNA phosphodiesterase 1; recombinant TDP1, AlphaScreen DNA substrate cleavage; Potency, µM (top dose mostly 130 µM), inactives show top-dose activity change, negative = inhibition, actives largely listed as inhibitors; 350,000 compounds, 0.28% hits; note: potency is the fitted concentration of half-maximal effect; % is set by controls: 0 for no effect and ±100 for the full control effect; nearly all actives have a fitted effect of over 40% in size
Target sequence (Q9NUW8 whole entry, looked up): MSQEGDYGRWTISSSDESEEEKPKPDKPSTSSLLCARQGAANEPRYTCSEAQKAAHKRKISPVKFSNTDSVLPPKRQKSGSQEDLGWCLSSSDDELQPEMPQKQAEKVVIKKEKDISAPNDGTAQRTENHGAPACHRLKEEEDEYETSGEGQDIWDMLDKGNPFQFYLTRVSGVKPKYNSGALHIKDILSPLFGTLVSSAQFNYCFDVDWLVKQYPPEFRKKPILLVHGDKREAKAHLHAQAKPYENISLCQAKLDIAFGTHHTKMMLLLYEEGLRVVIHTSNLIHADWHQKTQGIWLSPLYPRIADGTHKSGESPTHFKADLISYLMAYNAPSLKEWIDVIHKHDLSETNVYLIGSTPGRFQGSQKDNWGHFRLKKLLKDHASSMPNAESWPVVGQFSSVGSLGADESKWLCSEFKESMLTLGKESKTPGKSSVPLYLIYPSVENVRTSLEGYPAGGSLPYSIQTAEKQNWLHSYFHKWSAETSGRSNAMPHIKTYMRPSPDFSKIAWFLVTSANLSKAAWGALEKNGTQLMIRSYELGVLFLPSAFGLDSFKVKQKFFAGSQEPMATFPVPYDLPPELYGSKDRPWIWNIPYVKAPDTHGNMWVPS
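Here, a 5' biotin and 3' phosphotyrosine-FITC DNA oligonucleotide reports Tdp1 activity: intact substrate bridges AlphaScreen beads, while cleavage leaves a 3' phosphate and drops signal. All incubations at room temperature.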
TGFb inhibitor = inhibitors of TGF-b signaling. HepG2 CAGA-GFP TGF-b/SMAD3 reporter, GFP fluorescence, 18 h; TGF-beta stimulated, 500 pg/mL final. Potency, µM (doses to about 46.1 µM), inactives show top-dose activity, negative = inhibition, most hits filed as inhibitors. 410,000 compounds, 1.2% hits. AID 588855; note: potency is the fitted concentration of half-maximal effect; % is set by controls: 0 for no effect and ±100 for the full control effect; nearly all actives have a fitted effect of over 65% in size
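Smad-responsive CAGA-GFP expression was quantified in HEPG2 cells exposed to compounds and 500 pg/mL final TGF-beta for 18 h at 37 degrees C; unstimulated wells defined full inhibition.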
DT40 TDP1 CPT = growth inhibition of DT40 Tdp1-/-;hTDP1 cells with camptothecin (screen for TDP1 inhibitors); 420,000 compounds, 12% hits; Potency, µM (doses to about 46.2 µM), inactives show at the highest dose activity change, negative = growth inhibition, usual class: inhibitors; chicken DT40 Tdp1-/-;hTDP1 cells + 20 nM CPT, ATP luminescence, 48 h; note: potency is the fitted concentration of half-maximal effect; % is set by controls: 0 for no effect and ±100 for the full control effect; nearly all actives have a fitted effect of over 55% in size
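Chicken DT40 Tdp1-/- cells complemented with human TDP1, 400 cells/well, exposed to compounds plus 20 nM camptothecin for at least 48 h at 37 C; viability read as ATP content by CellTiter-Glo luminescence.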
DT40 TDP1 no CPT = qHTS for Inhibitors of human tyrosyl-DNA phosphodiesterase 1 (TDP1): qHTS in cells in absence of CPT; Potency, µM (titrated, usually from 46.2 µM), without a hit: at the top dose activity change, negative = growth inhibition, actives largely listed as inhibitors; DT40 Tdp1-/- hTDP1 cells, no CPT, ATP luminescence, 48 h; 420,000 compounds, 15% hits; note: potency is the fitted concentration of half-maximal effect; % is set by controls: 0 for no effect and ±100 for the full control effect; nearly all actives have a fitted effect of over 55% in size
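Stably hTDP1-transfected Tdp1-null chicken DT40 cells were treated with library compounds minus camptothecin and grown for at least 48 hr at 37 °C, after which cellular ATP was quantified by luminescence.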
HepG2 tox = counter-screen for TGF-b inhibitors: cytotoxicity in HepG2 cells; HepG2 CAGA-GFP viability, ATP luminescence, 18 h; Potency, µM (highest dose often 46.1 µM), without a hit: at the highest dose activity change, negative = cytotoxicity, hits mostly cytotoxic; 410,000 compounds, 0.76% hits; note: potency is the fitted concentration of half-maximal effect
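HepG2 CAGA-GFP cells (1000/well, DMEM with 1% FBS) received compound, then TGF-beta at 500 pg/mL final, and were incubated 18 hours at 37 degrees C. Viability was read by CellTiter-Glo luminescence. Media-only wells were set as complete cell-killing and DMSO as no toxicity.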
Numbers without * were called inactive; ? = inconclusive; nt = no result shown; [ ] = dose if it differs, or a comment. This is a sample that favours compounds with a hit; in the whole collection about 19% have one here. Unless noted, calls come from the whole dose curve; as a rule, active = well fitted curve in the direction sought with a large enough effect; inconclusive = small, poorly fitted or top-dose-only effect, or another doubt; inactive = no such curve, though single readings can be large; an effect the other way counts as inactive or inconclusive.

SMILES | IL-1B inflam inh | TDP1 block | TGFb inhibitor | DT40 TDP1 CPT | DT40 TDP1 no CPT | HepG2 tox
CCCCCNC(=O)c1cc2c(=O)n3ccccc3nc2n1C | nt | -2.6% | ? | ? | ? | -0.4%
CCCn1c(SCC(=O)Nc2cc(S(=O)(=O)N3CCCCC3)ccc2C)n[nH]c1=O | 19.4 | 0.3% | 1.5% | 0.5% | 5.9% | 4.1%
Cc1cc(C)c(NC(=O)C(=O)NCC(c2cccnc2)N2CCN(Cc3ccccc3)CC2)c(C)c1 (centres undefined) | nt | 1.3% | 0.3% | 11.6µM* | 5.8µM* | -14.2%
O=C(CSCc1cccc(CSCC(=O)Nc2ccc3ccccc3c2)n1)Nc1ccc2ccccc2c1 | -26.2 | 5.3% | ? | ? | 14.6µM* | -34.6%
COc1ccc(NCc2ccc([N+](=O)[O-])s2)c(OC)c1 | -8.1 | 11.5% | -13.9% | 16.4µM* | ? | -19.5%
O=C(NCc1cccnc1)C(=O)Nc1ccc2c(c1)OCO2 | 20.8 | 2.5% | 1.3% | -4.4% | -4.1% | -14.6%
Cc1ccc(-c2cn3c(n2)sc2cc(C(=O)NC4CCCCC4)ccc23)cc1 | nt | 3.9% | 2.2% | 4.11µM* | 4.61µM* | -4.9%
Cc1ccc(C)c(C(=O)COC(=O)c2cc([N+](=O)[O-])ccc2N2CCOCC2)c1 | -16.6 | 0.1% | -22.4% | ? | ? | -35.2%
N#Cc1c(-c2ccco2)cc(-c2ccc(F)cc2)nc1N | -2.1 | 1.6% | 2.5% | ? | 18.4µM* | -2.5%
O=C1c2ccccc2S(=O)(=O)c2cc(C(=O)N3CCN(c4ccc(Cl)cn4)CC3)ccc21 | ? | nt | -14.1% | 2.8% | -11.0% | -2.2%
COc1cc(C)c(/C=C(\C#N)C(=O)Nc2ccc(C)cc2)cc1C(C)C | -10.3 | 4.2% | -13.9% | -10.5% | ? | 3.0%
CCN1CCN(C(=O)c2ccc3c(c2)N(Cc2ccccc2F)C(=O)c2ccccc2S3=O)CC1 (centres undefined) | nt | 1.2% | 0.0% | -2.4% | ? | -15.0%
O=C(CSc1nc(C(F)(F)F)cc(=O)[nH]1)N1CCC(Cc2ccccc2)CC1 | -19.3 | -15.1%[0.505 µM] | 0.9% | -10.9% | 11.6µM* | -0.3%
Cc1ccc(NC(=O)C2CCCN(c3ncnc4c3nc3n4CCCCC3)C2)nc1 (centres undefined) | 24.7 | 3.7% | 0.0% | 13µM* | 8.2µM* | -2.0%
CCCCCCCCCn1c2c(c(=N)c3c1CCC3)CCCC2 | -98.8* | -2.4% | 6.31µM* | 0.0259µM* | 0.0184µM* | -98.5%
COc1ccccc1CNc1nc(Nc2ccccc2-n2cccn2)c2sccc2n1 | -14.8 | nt | ? | 14.6µM* | 16.4µM* | -33.3%
COc1cc2c(C(=O)N3CCN(c4cc(Cl)ccc4C)CC3)cn(CC(C)C)c(=O)c2cc1OC | nt | 5.9% | 0.5% | ? | -18.2% | -2.2%
COc1ccc(/C=C2\N=C(c3ccccc3Cl)NC2=O)cc1 | ? | nt | -19.9% | 5.8µM* | 0.82µM* | -24.7%
CN1CCN(C2=Cc3cc(Cl)ccc3Sc3cc(F)ccc32)CC1 | -100.1* | 0.0% | ? | ? | 29.1µM* | -87.2%
C#Cc1ccc([C@H]2C=C(C(=O)NC3CC3)O[C@@H](OCC)[C@@H]2CCCO)cc1 | -4.4 | 3.8% | 2.5% | ? | 23.1µM* | -9.4%
CN(C)CCNC(=O)c1cccc(-c2cnc3c(NC=O)cc(-c4cc(F)c(F)c(F)c4)cn23)c1 | 81.5 | nt | ? | 4.11µM* | 3.26µM* | -112.3%

Screening data: PubChem, National Center for Advancing Translational Sciences (NCATS)
